Data as given in the supplement of paper PMC10477191.
± gives the standard deviation of the averaged measurements.

Tested on: Drosophila ezoana antennal basiconic sensillum ab6
Test: odor-evoked OSN spike response (post minus pre-stimulus); higher = stronger neuronal excitation
Details: odor dilution: 10^-4
Experimental: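 Single sensillum recordings from antennal basiconic sensilla of D. ezoana. A 500 ms pulse of odorant (10^-4 in mineral oil or DMSO) was delivered; the response is the change in action potential frequency between the 1 s pre- and post-stimulus windows (spikes/s).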

Compound | odor-evoked OSN spike response [spikes/s]
CCCCCOC(C)=O [pentyl acetate] | 67.9 ± 20
COc1ccccc1O [guaiacol] | 123 ± 36
COC(=O)c1ccccc1O [Methyl salicylate] | 58.3 ± 32
CC(=O)C(C)O (stereo not given) [acetoin] | 69.8 ± 40
CCOC(=O)c1ccccc1 [ethyl benzoate] | 66.1 ± 26
CCOC(=O)CC(C)O (stereo not given) [Ethyl-3-hydroxybutyrate] | 93.1 ± 33
CCCCCC(=O)OCC [ethyl hexanoate] | 52.2 ± 20
CCCCC(C)O (stereo not given) [2-hexanol] | 67.3 ± 33
OCCc1ccccc1 [2-phenylethanol] | 53 ± 31
C=CC(O)CCCCC (stereo not given) [1-octen-3-ol] | 143 ± 47
Oc1ccccc1 [phenol] | 73 ± 38
CCCCCC(C)=O [2-heptanone] | 60.9 ± 21
C/C=C/C(=O)OCC [Ethyl crotonate] | 71.1 ± 37
CCOC(=O)C(C)O (stereo not given) [Ethyl lactate] | 58 ± 18
CCOC(C)=O [Ethyl acetate] | 55.2 ± 25
CC(=O)CCC=C(C)C [6-methyl-5-hepten-2-one] | 58.1 ± 30
CCCCCCO [1-hexanol] | 77.5 ± 29
CCCCCCCC(C)=O [2-nonanone] | 54.7 ± 22
CCCCCCCC(C)O (stereo not given) [2-nonanol] | 55.7 ± 33
CCCC(=O)OCC [ethyl butanoate] | 52.1 ± 29
